Screening data deposited in PubChem BioAssay by National Center for Advancing Translational Sciences (NCATS).
This is a sample that favours compounds with a hit; in the whole collection about 3.8% have one here.
S2 tox = cell viability loss in ATXN counter-screen; Potency, µM (titrated, usually from 56.7 µM), most hits filed as cytotoxic; hit rate 0.49% among 400,000; S2 cells (HEK-293 line with an ATXN2-luciferase reporter) viability, CellTiter-Fluor protease fluorescence, 24 h; also: nearly all actives have a fitted effect of over 40% in size
TGFb SMAD3 inh = TGF-b pathway inhibition; HepG2 CAGA-GFP TGF-b/SMAD3 reporter, GFP fluorescence, 18 h; TGF-beta stimulated, 500 pg/mL final; hit rate 1.2% among 410,000; Potency, µM (doses to about 46.1 µM), usual class: inhibitors; also: nearly all actives have a fitted effect of over 65% in size
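First, reporter cells (HEPG2 CAGA-GFP) rested 2 h at 37 degrees C. Next, compounds were pinned in and TGF-beta added to 500 pg/mL final. After 18 h, GFP was imaged per cell and summed per well.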
ATXN2 expr inh = ATXN2 expression inhibition. AID 1745845. HEK-293 ATXN2-luciferase reporter, luminescence, 24 h. Potency, µM (doses to about 57 µM), hits mostly inhibitors. hit rate 0.72% among 360,000; also: nearly all actives have a fitted effect of over 55% in size
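ATXN2-luciferase reporter cells (luciferase flanked by upstream and downstream ATXN2 gene portions) were treated 24 h at 37 °C with compounds at up to 57 uM. SteadyGlo luminescence gave expression; GF-AFC fluorescence gave viability.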
Nrf2 inh = inhibitors of Nrf2 signaling | A549 ARE-Fluc reporter, luciferase luminescence, 18-24 h | Potency, µM (titrated, usually from 46 µM), usual class: inhibitors | hit rate 2.1% among 360,000 | AID 504444; also: nearly all actives have a fitted effect of over 60% in size
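Reporter: ARE-Fluc in A549. Exposure: 18-24 h, 37 °C, 5% CO2, 5% FBS OPTI-MEM. Readouts: fluorescent cytotoxicity (CellTiter-Fluor), then luminescent Nrf2 signal after BugLite.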
HepG2 tox = kills HepG2 cells in TGF-b inhibitor counter-screen | AID 588856 | HepG2 CAGA-GFP viability, ATP luminescence, 18 h | hit rate 0.76% among 410,000 | Potency, µM (doses to about 46.1 µM), hits mostly cytotoxic
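CellTiter-Glo luminescence gave cytotoxicity after 18 hours at 37 degrees C. The cells were HepG2 CAGA-GFP in 1% FBS DMEM, stimulated with 500 pg/mL TGF-beta after compound addition. %Activity was normalised to no-cell wells (complete cell-killing) and DMSO (no toxicity), and curves were fitted and classified.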
A549 tox = A549 cytotoxicity, counter-screen for Nrf2 inhibitors. A549 ARE-Fluc cells, CellTiter-Fluor viability, 18-24 h. Potency, µM (highest dose often 46 µM), usual class: inhibitors. hit rate 0.16% among 390,000. AID 504648
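A549 ARE-Fluc cells in 5% FBS OPTI-MEM, 5000 cells/well, rested 2 h then exposed to compounds in concentration-response for 18-24 h at 37 °C. Viability by CellTiter-Fluor fluorescence (Ex 405/Em 525) after 30 min; luciferase luminescence (BugLite, 15 min, RT) read afterwards.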
Large screens that a line does not name were inactive. Calls follow the shape of the dose curve; as a rule, active = well fitted curve in the direction sought with a large enough effect; inconclusive = small, poorly fitted or top-dose-only effect, or another doubt; inactive = no such curve, though single readings can be large; an effect the other way counts as inactive or inconclusive.

COc1ccccc1C(CNC(=O)c1ccc(C)c(S(=O)(=O)N2CCCCC2)c1)N1CCCC1 (stereo unspecified)	none
Cc1cccc(NC(=O)c2ccc(Cn3nc(N4CCN(c5ccccc5)CC4)ccc3=O)o2)c1C	S2 tox inconclusive, TGFb SMAD3 inh inconclusive, ATXN2 expr inh inconclusive, Nrf2 inh 20.6µM, A549 tox inconclusive
N#Cc1nc(Nc2cc(F)cc(F)c2)c2ncn(C3CCCC3)c2n1	Nrf2 inh inconclusive (no result: S2 tox, TGFb SMAD3 inh, ATXN2 expr inh, HepG2 tox)
Cc1ccc2oc(-c3ccc(Cl)c(NC(=O)c4cc5ccccc5o4)c3)nc2c1	none
Cc1cccc(Nc2nc(N)c([N+](=O)[O-])c(N3CCN(C)CC3)n2)c1	none
CC(Oc1ccc(F)cc1)C(=O)N1CCC(c2nc3ccccc3s2)CC1 (stereo unspecified)	S2 tox inconclusive, TGFb SMAD3 inh inconclusive, ATXN2 expr inh inconclusive, Nrf2 inh inconclusive, HepG2 tox 12.6µM, A549 tox inconclusive
CCN1CCN(Cc2c(O)ccc3oc(C)c(C(=O)Nc4ccc(OC)c(Cl)c4)c23)CC1	S2 tox inconclusive
O=C(NCc1cccnc1)C1CCC(c2ccc(Cl)cc2)CC1 (stereo unspecified)	ATXN2 expr inh inconclusive, Nrf2 inh 23µM
C/C(CCC12CC3CC(CC(C3)C1)C2)=N\NC(N)=S	S2 tox inconclusive, TGFb SMAD3 inh inconclusive, ATXN2 expr inh inconclusive
Cn1c(=O)c2c(nc(N3CCCCCC3)n2Cc2cccc3ccccc23)n(C)c1=O	Nrf2 inh inconclusive, A549 tox 23µM
O=C(CCl)N(c1ccccc1)C1CCCCC1	S2 tox inconclusive, TGFb SMAD3 inh inconclusive, ATXN2 expr inh inconclusive, Nrf2 inh inconclusive, HepG2 tox 18µM, A549 tox inconclusive
CCCC(=O)NCCCCNC(=O)CCC	none
Cc1ccc(NCC(=O)Nc2ccc(F)c(Cl)c2)cc1S(=O)(=O)N1CCOCC1	S2 tox inconclusive, TGFb SMAD3 inh inconclusive (no result: ATXN2 expr inh, Nrf2 inh, A549 tox)
C[C@H]1CN([C@@H](C)CO)C(=O)c2cc(Br)cnc2O[C@@H]1CN(C)C(=O)c1ccncc1	none (no result: Nrf2 inh, A549 tox)
CCc1cc(=O)oc2c(C)c(OCC(=O)N3CCCc4ccccc43)ccc12	TGFb SMAD3 inh inconclusive, Nrf2 inh 12µM
COc1cc(CNC(C)c2ccccc2)cc(Br)c1OCc1ccc(F)cc1 (stereo unspecified)	TGFb SMAD3 inh inconclusive, ATXN2 expr inh inconclusive, HepG2 tox 22µM (no result: S2 tox)
O=C(NC[C@@H]1CCCCN1)c1cc(OCC(F)(F)F)ccc1OCC(F)(F)F	none (no result: TGFb SMAD3 inh, ATXN2 expr inh, Nrf2 inh, HepG2 tox, A549 tox)
Cc1ccc(NC(=O)CSc2nc3ccccc3c(=O)n2CCCN2CCCCC2)cc1C	TGFb SMAD3 inh inconclusive, ATXN2 expr inh inconclusive, HepG2 tox 18µM, A549 tox inconclusive (no result: S2 tox)
C[C@@H]1O[C@H](C2CCCC2)Cc2[nH]c(=S)[nH]c(=O)c21	none (no result: TGFb SMAD3 inh, Nrf2 inh, HepG2 tox, A549 tox)
COc1ccc(-n2c(=S)[nH]c3cc(C(=O)NCc4ccc(F)cc4)ccc3c2=O)c(OC)c1	TGFb SMAD3 inh inconclusive, Nrf2 inh 16.4µM
Clc1ccc(CN(CC2CCCO2)C(c2cccs2)c2nnnn2C2CCCC2)cc1 (stereo unspecified)	ATXN2 expr inh inconclusive, Nrf2 inh 11.6µM
c1ccc2[nH]c3cc4ncnc4cc3nc2c1	TGFb SMAD3 inh inconclusive, Nrf2 inh 5.8µM, A549 tox inconclusive
COc1ccccc1/C=C1\CCCC2=C1Nc1nnnn1C2c1ccccc1OC (stereo unspecified)	TGFb SMAD3 inh 13µM, Nrf2 inh inconclusive
Cc1cc2oc3c(c(=O)c2cc1C)C(c1cccc(Br)c1)N(Cc1ccco1)C3=O (stereo unspecified)	S2 tox inconclusive, TGFb SMAD3 inh inconclusive, ATXN2 expr inh inconclusive, Nrf2 inh 8.2µM
CC(Oc1ccc(Br)cc1)C(=O)NCCCN1CCCC1=O (stereo unspecified)	none
C=C1C(O)[C@@H]2O[C@]3(CC[C@H](/C=C/C(C)[C@@H]4CC(C)=CC5(O[C@H](C[C@@](C)(O)CO)CCC5O)O4)O3)CC[C@H]2O[C@@H]1C(O)CC(C)[C@H]1OC2(CCCCO2)CCC1C (stereo partly specified)	S2 tox inconclusive, TGFb SMAD3 inh 7.94µM, Nrf2 inh inconclusive, A549 tox inconclusive
N#CNC(=Nc1cccc(F)c1)SCc1ccccc1F	S2 tox inconclusive, TGFb SMAD3 inh inconclusive, Nrf2 inh inconclusive, HepG2 tox 11µM (no result: ATXN2 expr inh)
O=C(Nc1ccc(S(=O)(=O)NC2CCCCC2)cc1)c1ccc(Br)o1	TGFb SMAD3 inh inconclusive, Nrf2 inh 15µM
COc1cc(C2c3c(-c4ccc(C)cc4)n[nH]c3C(=O)N2c2ccc(F)cc2)ccc1O (stereo unspecified)	S2 tox inconclusive, TGFb SMAD3 inh 11µM, ATXN2 expr inh inconclusive
O=C1CN(c2nc(-c3cccnc3)nc3sc4c(c23)CCCC4)CCN1	S2 tox inconclusive, TGFb SMAD3 inh inconclusive, Nrf2 inh 11.6µM
Cc1ccc(C)n1-c1c(C(=O)NCCCN2CCN(c3ccc(F)cc3)CC2)sc2ncccc12	TGFb SMAD3 inh inconclusive (no result: Nrf2 inh)
Cc1ccc(-c2nc(CCNC(=O)c3ccco3)cs2)cc1	none
CCCOc1ccc(/C=C/C(=O)Nc2sc(C)c(C)c2C(=O)OCC)cc1OC	none
COc1ccc(Br)cc1C(C[N+](=O)[O-])c1c(N)n(C)c(=O)n(C)c1=O (stereo unspecified)	TGFb SMAD3 inh 10µM, Nrf2 inh inconclusive, HepG2 tox 16µM (no result: S2 tox, ATXN2 expr inh)
C=CCS/C(N)=N\N=C\c1c(O)ccc2ccccc12	TGFb SMAD3 inh 7.94µM, Nrf2 inh inconclusive
COc1ccc(C(=O)Oc2cc(/C=N/NS(=O)(=O)c3ccccc3)ccc2OC)cc1	none (no result: Nrf2 inh)
COCC(=O)Oc1cc(-c2ccc(C)cc2C)c(OC(=O)COC)c(-c2ccc(C)cc2C)c1	TGFb SMAD3 inh inconclusive, HepG2 tox 7.1µM (no result: ATXN2 expr inh, Nrf2 inh, A549 tox)
CC1CCCC(C)N1c1nnc(NC(=O)c2cc(-c3ccc(Br)cc3)on2)s1 (stereo unspecified)	none
COC(=O)c1ccc(C2NC(c3ccc4c(c3)OCO4)=CC(c3ccccc3O)N2)cc1 (stereo unspecified)	TGFb SMAD3 inh 11µM (no result: S2 tox, ATXN2 expr inh)
Cc1cccc(Nc2nc(N)c([N+](=O)[O-])c(NCc3ccccc3)n2)c1	TGFb SMAD3 inh inconclusive, Nrf2 inh inconclusive, HepG2 tox 22µM
CC(CNC(=O)c1cnn(-c2ccc(F)cc2)c1-n1cccc1)c1ccccc1 (stereo unspecified)	TGFb SMAD3 inh 10µM, Nrf2 inh inconclusive
COc1ccc(CCNC(=O)c2nc(SCc3ccc(F)cc3)ncc2Cl)cc1OC	TGFb SMAD3 inh inconclusive, Nrf2 inh inconclusive (no result: S2 tox, ATXN2 expr inh)
COc1ccc(NC(=O)c2oc3ccccc3c2NC(=O)C23CC4CC(CC(C4)C2)C3)cc1	none
CC(NC(=O)c1ccc(OC2CCN(Cc3ccccn3)CC2)cc1)c1nccs1 (stereo unspecified)	none
COc1cc2oc3cc(C#Cc4ccc(N)cc4)ccc3c(=O)c2cc1OC	TGFb SMAD3 inh inconclusive, ATXN2 expr inh inconclusive, Nrf2 inh 16µM, A549 tox inconclusive (no result: S2 tox)
CNC(C)C#Cc1ccc2c(=O)c3ccccc3oc2c1 (stereo unspecified)	none
CCC(C(=O)OCC(=O)c1c(N)n(CC(C)C)c(=O)n(C)c1=O)c1ccccc1 (stereo unspecified)	Nrf2 inh 23µM
